# In publication PMC5540273 (PLoS ONE, 2017):
# Key:
# Settings in all cases: concentration: 1 μM, replicates: in singlicate; n = 1
# DDR2 = tested on: DDR2
# DLK = tested on: T1, DLK
# T1 construct: gene MAP3K12
# DMPK2 = tested on: T2, DMPK2
# T2 construct: gene CDC42BPG
# DMPK = tested on: DMPK
# DRAK1 = tested on: T3, DRAK1
# T3 construct: gene STK17A
# DRAK2 = tested on: T4, DRAK2
# T4 construct: gene STK17B
# DYRK1A = tested on: DYRK1A
# DYRK1B = tested on: DYRK1B
# DYRK2 = tested on: DYRK2
# EGFR = tested on: EGFR
# 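Further: KINOMEscan kinase panel screen.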
Structure (SMILES),%Inh (DDR2),%Inh (DLK),%Inh (DMPK2),%Inh (DMPK),%Inh (DRAK1),%Inh (DRAK2),%Inh (DYRK1A),%Inh (DYRK1B),%Inh (DYRK2),%Inh (EGFR)
Cl.Fc1ccccc1COc1ccc(Nc2ncnc3ccc(-c4nnc(C(F)(F)F)o4)cc23)cc1Cl [GW424170],18%,11%,11%,0%,4%,0%,4%,0%,11%,99.4%
COC(=O)c1c(-c2ccccc2)c2cc(Cl)ccc2c(=O)n1Cc1ccc(S(C)(=O)=O)cc1,5%,0%,0%,0%,0%,3%,17%,10%,44%,6%
Fc1ccc(Nc2nccc(-c3c(-c4ccc(Cl)cc4)nn4ncccc34)n2)cc1F [GW829058],18%,20%,0%,21%,5%,0%,0%,11%,40%,24%
O=c1cc(N2CCOCC2)nc2n(Cc3cccc(Cl)c3)ccn12 [GSK2296823],0%,0%,0%,0%,0%,0%,28%,0%,9%,20%
Nc1nc(-c2ccc3c(N)n[nH]c3c2)cc(N2CCC[C@@H](C(=O)Nc3ccccc3)C2)n1.O=C(O)C(F)(F)F.O=C(O)C(F)(F)F [GSK2288359],7%,0%,15%,0%,55%,0%,0%,14%,32%,24%
